Bioassay records from PubChem.
HT1080-NT tox: kills 2HG-producing HT-1080-NT fibrosarcoma cells; HT-1080-NT fibrosarcoma viability, CellTiter-Glo ATP luminescence, 48 h; Potency, µM (series often up to 46.1 µM), inactives show at the highest dose activity, negative = less viability, hits mostly cytotoxic; 1.6% of 360,000 active; AID 686970;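 further: NT is the 2HG producing partner of a matched IDH1 knockdown line; potency means the concentration at half of the fitted maximal effect; 0% = DMSO-treated cells and -100% = media-only wells without cells; nearly all actives have a fitted effect of over 55% in size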
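HT-1080-NT; 750 cells/well; 5% FBS RPMI; 48 h compound, 37 degrees C; CellTiter-Glo luminescence; curve fitting and curve-class assignment.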
12-LOX inh: blocks human arachidonate 12S-lipoxygenase; purified 12hLO, xylenol orange hydroperoxide absorbance; Potency, µM (highest dose often 108 µM), inactives show at the top dose activity change, negative = inhibition, usual class: inhibitors; 1.1% of 580,000 active; AID 1671190; further: potency means the concentration at half of the fitted maximal effect
Target sequence (P18054 whole entry, looked up): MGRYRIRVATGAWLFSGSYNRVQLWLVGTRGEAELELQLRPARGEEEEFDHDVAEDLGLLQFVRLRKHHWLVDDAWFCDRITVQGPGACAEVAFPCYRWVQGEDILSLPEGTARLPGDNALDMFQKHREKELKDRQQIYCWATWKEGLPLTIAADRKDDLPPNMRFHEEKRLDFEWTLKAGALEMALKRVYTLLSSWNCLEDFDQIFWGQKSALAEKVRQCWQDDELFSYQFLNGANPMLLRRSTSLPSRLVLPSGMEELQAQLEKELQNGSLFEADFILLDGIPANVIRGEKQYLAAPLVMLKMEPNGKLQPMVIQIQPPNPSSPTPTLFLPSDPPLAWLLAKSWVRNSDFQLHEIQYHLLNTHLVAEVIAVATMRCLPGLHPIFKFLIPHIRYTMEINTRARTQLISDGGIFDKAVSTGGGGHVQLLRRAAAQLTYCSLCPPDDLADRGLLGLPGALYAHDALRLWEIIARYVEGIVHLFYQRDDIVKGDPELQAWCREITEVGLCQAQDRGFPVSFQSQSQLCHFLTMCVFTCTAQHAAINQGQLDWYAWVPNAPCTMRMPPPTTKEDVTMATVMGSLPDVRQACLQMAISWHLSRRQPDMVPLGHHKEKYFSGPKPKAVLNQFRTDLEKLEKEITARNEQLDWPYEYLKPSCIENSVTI
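Purified human 12hLO at 150 nM in 25 mM Hepes, 0.01% Triton X-100, pH 7.0, preincubated 15 min at room temperature with compound. Reaction started with 40 uM arachidonic acid, 30 min at room temperature. Hydroperoxide measured by Fe-xylenol orange, 573/405 nm absorbance ratio.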
HT1080 IDH1KD tx: toxicity to HT-1080 IDH1 knockdown cells (counter line). HT-1080 IDH1 knockdown viability, ATP luminescence, 48 h. Potency, µM (series often up to 46.1 µM), for inactives: at the top dose activity, negative = toxicity, most hits filed as cytotoxic. 2% of 360,000 active. AID 686971;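 further: potency means the concentration at half of the fitted maximal effect; 0% = DMSO wells and -100% = cell-free medium wells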
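Assay cells: HT-1080 with IDH1 knockdown, 750 per well, RPMI/5% FBS. Exposure: 48 h at 37 °C following 2 h pre-incubation. Read: CellTiter-Glo luminescence; fitted concentration-response, curve class assigned.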
TDP1 cell noCPT: qHTS for Inhibitors of human tyrosyl-DNA phosphodiesterase 1 (TDP1): qHTS in cells in absence of CPT; 15% of 420,000 active; Potency, µM (doses to about 46.2 µM), without a hit: at the highest dose activity change, negative = growth inhibition, most hits filed as inhibitors; AID 686978, 2013; DT40 Tdp1-/- hTDP1 cells, no CPT, ATP luminescence, 48 h; further: potency means the concentration at half of the fitted maximal effect; nearly all actives have a fitted effect of over 55% in size
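Compound effects on proliferation are scored in DT40 Tdp1-/-;hTDP1 cells in the absence of CPT. ATP levels (CellTiter-Glo luminescence) are recorded after a ≥48 hr, 37 °C incubation.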
IL-1B inflam inh: blocks inflammasome-driven IL-1 beta release. 4.7% of 360,000 active. activity change, % at 57.5 µM. THP-1 LPS/ATP IL-1B secretion, AlphaLISA, 16 h; hits give low values. AID 743279; in the data active means activity change below about -50%; inconclusive means mostly about -30% to -49%
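THP-1 cells pretreated 1 hr with compounds (up to 57.5 uM final), then stimulated with LPS (250 ng/mL final) plus ATP (1.25 mM final); secreted IL-1B measured by AlphaLISA after 16 hr, decreased signal indicating inhibition.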
TDP1 cell CPT: DT40-hTDP1 cell growth loss with CPT | 12% of 420,000 active | AID 686979 | Potency, µM (top dose mostly 46.2 µM), inactives show top-dose activity change, negative = growth inhibition, usual class: inhibitors | chicken DT40 Tdp1-/-;hTDP1 cells + 20 nM CPT, ATP luminescence, 48 h; further: potency means the concentration at half of the fitted maximal effect; nearly all actives have a fitted effect of over 55% in size
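Chicken DT40 Tdp1-/- cells stably complemented with human TDP1 were seeded at 400 cells/well in medium containing 20 nM camptothecin, exposed to pin-transferred compounds, and grown at 37 °C for at least 48 hr. Viability was read as ATP luminescence.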
* = called active by the depositor; [ ] = dose if it differs, or a comment. Shown is part of a subset that was picked to be rich in hits. Unless noted, the call rests on the fitted dose curve; in most records, active means well fitted curve in the direction sought with a large enough effect; inconclusive means small, poorly fitted or top-dose-only effect, or another doubt; inactive means no such curve, though single readings can be large; an effect the other way counts as inactive or inconclusive. Unless noted, on the % scale 0 is the no-effect control and ±100 the full control effect.

`COc1ccc(-c2[nH]ncc2-c2ccc(Cl)cc2)c(O)c1` gave HT1080-NT tox inconclusive, 12-LOX inh 52.3%, HT1080 IDH1KD tx inconclusive, TDP1 cell noCPT inconclusive, IL-1B inflam inh -0.8 and TDP1 cell CPT -24.2%.
For Cc1ccc(/C=N/N(c2ccccc2)c2ccccc2)cc1 the results were 12-LOX inh -16.6%.
CCOCCCn1c(SCC(=O)Nc2ccccc2)nc2ccccc2c1=O was read as HT1080-NT tox -11.7%, 12-LOX inh -16.0%, HT1080 IDH1KD tx -1.4%, TDP1 cell noCPT inconclusive, IL-1B inflam inh -9.6 and TDP1 cell CPT inconclusive.
For O=C(CCCc1ccccc1)Nc1ccccc1[N+](=O)[O-] the results were HT1080-NT tox 1.0%, 12-LOX inh -17.2%, HT1080 IDH1KD tx -10.8%, TDP1 cell noCPT 20.6µM*, IL-1B inflam inh 4.0 and TDP1 cell CPT 10.3µM*.
Screening CCOC(=O)C1(CC2CCCCO2)CCN(Cc2cc3ccccc3[nH]2)CC1 (stereo not drawn) returned HT1080-NT tox inconclusive, 12-LOX inh -8.1%, HT1080 IDH1KD tx inconclusive, TDP1 cell noCPT 16.4µM*, IL-1B inflam inh -91.5* and TDP1 cell CPT inconclusive.
CCCCCCSc1cccc(-c2nc3ccc(Cl)cn3c2NCCCC)c1 was read as HT1080-NT tox 5.5%, 12-LOX inh inconclusive, HT1080 IDH1KD tx 0.0%, TDP1 cell noCPT 13µM*, IL-1B inflam inh 2.8 and TDP1 cell CPT 16.4µM*.
`Cc1cc(N2CCC(C)CC2)nc2ccc(NC(=O)CCC(=O)N3CCN(c4cccc(C(F)(F)F)c4)CC3)cc12` gave 12-LOX inh 6.7%, TDP1 cell noCPT 2.31µM* and TDP1 cell CPT 3.26µM*.
CCOC(=O)c1c(C)[nH]c(C(=O)OCC(=O)NCc2ccc(OC)c(OC)c2)c1C was read as HT1080-NT tox -28.8%, 12-LOX inh -16.1%, HT1080 IDH1KD tx inconclusive, TDP1 cell noCPT 18.4µM*, IL-1B inflam inh 5.3 and TDP1 cell CPT 8.2µM*.
O=C(CCc1nc(-c2ccccc2F)no1)NC1CCN(Cc2ccccc2)CC1 was read as HT1080-NT tox -2.8%, 12-LOX inh 4.5%, HT1080 IDH1KD tx -4.2%, TDP1 cell noCPT inconclusive, IL-1B inflam inh -7.1 and TDP1 cell CPT inconclusive.
COc1ccc(-c2coc3cc(OCC(=O)Nc4ccc5c(c4)OCO5)ccc3c2=O)cc1 was read as 12-LOX inh -4.8%.
Screening O=C(O)c1ccc(Nc2ncc3c(n2)-c2ccc(Cl)cc2C(c2c(F)cccc2F)=NC3)cc1 returned 12-LOX inh 15.3µM*.
CCOC(=O)c1c(C)[nH]c(C(=O)OCC(=O)Nc2sccc2C(N)=O)c1C was read as HT1080-NT tox -5.7%, 12-LOX inh inconclusive, HT1080 IDH1KD tx -27.0%, TDP1 cell noCPT 2.06µM*, IL-1B inflam inh -71.0* and TDP1 cell CPT 1.64µM*.
Screening CN1C(=O)c2cccn2CC1C(=O)NC1CCS(=O)(=O)C1 (stereo not drawn) returned 12-LOX inh 16.8%.
Screening Cc1ccccc1Nc1c2c(nc3ccccc13)CCCC2 returned 12-LOX inh -10.7%.
Screening Cc1ccc(C(C)C)c(OCC(=O)Nn2c(=O)[nH]c3ccccc3c2=O)c1 returned HT1080-NT tox -5.9%, 12-LOX inh -7.4%, HT1080 IDH1KD tx 1.5%, TDP1 cell noCPT inconclusive, IL-1B inflam inh -27.4 and TDP1 cell CPT -22.0%.
For O=C(COc1ccccc1Cl)Nc1ccc(-n2cnnn2)cc1 the results were 12-LOX inh 11.9%.
Screening c1ccc(-c2nc3c4ccccc4ccn3c2Cc2ccsc2)cc1 returned HT1080-NT tox -15.3%, HT1080 IDH1KD tx -10.8%, TDP1 cell noCPT 16.4µM*, IL-1B inflam inh 14.2 and TDP1 cell CPT 23.1µM*.
For Fc1cccc(NC(=S)Nc2cccc3ccccc23)c1 the results were HT1080-NT tox 5.2%, 12-LOX inh inconclusive, HT1080 IDH1KD tx -5.3%, TDP1 cell noCPT 6.2%, IL-1B inflam inh 28.3 and TDP1 cell CPT -9.7%.
Screening CN(/N=C\c1ccc(O)c(O)c1)c1nc(-c2ccccc2)cc(-c2ccccc2)n1 returned HT1080-NT tox inconclusive, 12-LOX inh inconclusive, HT1080 IDH1KD tx inconclusive, TDP1 cell noCPT 1.46µM*, IL-1B inflam inh -60.7* and TDP1 cell CPT 0.82µM*.
For COc1ccc(CCNC(=O)c2[nH]c(C)c(C(C)=O)c2C)cc1 the results were HT1080-NT tox 8.2%, 12-LOX inh 0.0%, HT1080 IDH1KD tx 1.6%, TDP1 cell noCPT -17.2%, IL-1B inflam inh -15.8 and TDP1 cell CPT -16.1%.
`Cc1ccc(C(=O)Nc2cccc(C(F)(F)F)c2)cc1Nc1cncnc1` gave HT1080-NT tox -0.8%, 12-LOX inh -12.7%, HT1080 IDH1KD tx -2.5%, TDP1 cell noCPT 14.6µM*, IL-1B inflam inh 68.0 and TDP1 cell CPT inconclusive.
For CCc1cc(C(=O)N2CCN(c3ccccc3OC)CC2)sc1C the results were HT1080-NT tox inconclusive, 12-LOX inh inconclusive, HT1080 IDH1KD tx inconclusive, TDP1 cell noCPT 16.4µM*, IL-1B inflam inh -13.5 and TDP1 cell CPT inconclusive.
Screening CN(c1nc2c(c(=O)n(C)c(=O)n2C)n1CC(=O)c1ccccc1)C1CCCCC1 returned HT1080-NT tox -6.3%, 12-LOX inh -8.7%, HT1080 IDH1KD tx -0.6%[9.24 µM], TDP1 cell noCPT 23.1µM*, IL-1B inflam inh -1.1 and TDP1 cell CPT inconclusive.
Screening CC[N+]1(C)CCC(O)(/C=C/c2ccccc2)C(C(=O)/C=C/c2ccccc2)C1 (stereo not drawn) returned HT1080-NT tox -16.6%, 12-LOX inh -20.1%, HT1080 IDH1KD tx 7.31µM*, TDP1 cell noCPT 0.13µM*, IL-1B inflam inh -102.3* and TDP1 cell CPT 0.0326µM*.
For COc1cc(C(O)c2nc(/C=C/c3ccccc3)cs2)ccc1F (stereo not drawn) the results were HT1080-NT tox -6.7%, 12-LOX inh inconclusive, HT1080 IDH1KD tx inconclusive, TDP1 cell noCPT inconclusive, IL-1B inflam inh 0.0 and TDP1 cell CPT 18.4µM*.
For O=C(C[C@@H]1C/C=C\C[C@@H](NC(=O)OCC2c3ccccc3-c3ccccc32)C(=O)OC[C@@H](Cc2ccccc2)NC1=O)NCCO the results were HT1080-NT tox -1.5%, 12-LOX inh inconclusive, HT1080 IDH1KD tx -2.4%, TDP1 cell noCPT 9.2µM*, IL-1B inflam inh 34.0 and TDP1 cell CPT 7.31µM*.
CCC1CCCCN1S(=O)(=O)c1ccc(NC(=O)c2ccncc2)cc1 (stereo not drawn) was read as HT1080-NT tox -16.9%, 12-LOX inh 244.7%, HT1080 IDH1KD tx -13.6%, TDP1 cell noCPT 11.6µM*, IL-1B inflam inh -2.6 and TDP1 cell CPT 16.4µM*.
For CC1Cc2cc(S(=O)(=O)NCCc3ccc(Cl)cc3)ccc2N1C(=O)C1CCC1 (stereo not drawn) the results were 12-LOX inh -28.1%, TDP1 cell noCPT 18.4µM* and TDP1 cell CPT inconclusive.
